Screens (PubChem BioAssay)
S2 tox: reduces viability in counter-screen for ATXN expression inhibitors. S2 cells (HEK-293 line with an ATXN2-luciferase reporter) viability, CellTiter-Fluor protease fluorescence, 24 h. Potency, µM (top dose mostly 56.7 µM), most hits filed as cytotoxic. 0.49% of 400,000 active. AID 651635; further: nearly all actives have a fitted effect of over 40% in size
TDP1 cell noCPT: qHTS for Inhibitors of human tyrosyl-DNA phosphodiesterase 1 (TDP1): qHTS in cells in absence of CPT | DT40 Tdp1-/- hTDP1 cells, no CPT, ATP luminescence, 48 h | Potency, µM (highest dose often 46.2 µM), for inactives: at the top dose activity change, negative = growth inhibition, usual class: inhibitors | 15% of 420,000 active; further: on the % scale 0 is the no-effect control and ±100 the full control effect; nearly all actives have a fitted effect of over 55% in size
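Chicken DT40 Tdp1-/- cells complemented with human TDP1, screened without camptothecin (DMSO vehicle only), 400 cells/well. Compounds pin-transferred, cells incubated at 37 °C for at least 48 hr. Growth read as ATP-dependent luminescence (CellTiter-Glo, 30 min at RT).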
HepG2 viability: counter-screen for TGF-b inhibitors: cytotoxicity in HepG2 cells; HepG2 CAGA-GFP viability, ATP luminescence, 18 h; Potency, µM (series often up to 46.1 µM), inactives show at the top dose activity change, negative = cytotoxicity, actives largely listed as cytotoxic; 0.76% of 410,000 active; AID 588856
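CellTiter-Glo luminescence gave cytotoxicity after 18 hours at 37 degrees C. The cells were HepG2 CAGA-GFP in 1% FBS DMEM, stimulated with 500 pg/mL TGF-beta after compound addition. %Activity was normalised to no-cell wells (complete cell-killing) and DMSO (no toxicity), and curves were fitted and classified.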
TGFb inhibitor: blocks TGF-b signaling; HepG2 CAGA-GFP TGF-b/SMAD3 reporter, GFP fluorescence, 18 h; TGF-beta stimulated, 500 pg/mL final; 1.2% of 410,000 active; Potency, µM (highest dose often 46.1 µM), for the others: at the highest dose activity, negative = inhibition, usual class: inhibitors; further: on the % scale 0 is the no-effect control and ±100 the full control effect; nearly all actives have a fitted effect of over 65% in size
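GFP signal (ex488/em500-530) from TGF-beta-stimulated HEPG2 CAGA-GFP cells, 500 pg/mL final, 18 h at 37 degrees C in DMEM plus 1% FBS, normalized to unstimulated and DMSO-stimulated controls.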
ATXN2 expr inh: reduces ATXN2 reporter expression in HEK-293 cells; HEK-293 ATXN2-luciferase reporter, luminescence, 24 h; Potency, µM (doses to about 57 µM), for the others: top-dose activity change, negative = inhibition, usual class: inhibitors; 0.72% of 360,000 active; further: on the % scale 0 is the no-effect control and ±100 the full control effect; nearly all actives have a fitted effect of over 55% in size
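ATXN2-luciferase reporter cells (luciferase flanked by upstream and downstream ATXN2 gene portions) were treated 24 h at 37 °C with compounds at up to 57 uM. SteadyGlo luminescence gave expression; GF-AFC fluorescence gave viability.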
TDP1 cell CPT: growth inhibition of DT40 Tdp1-/-;hTDP1 cells with camptothecin (screen for TDP1 inhibitors); chicken DT40 Tdp1-/-;hTDP1 cells + 20 nM CPT, ATP luminescence, 48 h; Potency, µM (titrated, usually from 46.2 µM), inactives show top-dose activity change, negative = growth inhibition, usual class: inhibitors; 12% of 420,000 active; AID 686979; further: on the % scale 0 is the no-effect control and ±100 the full control effect; nearly all actives have a fitted effect of over 55% in size
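Chicken DT40 Tdp1-/- cells stably complemented with human TDP1 were seeded at 400 cells/well in medium containing 20 nM camptothecin, exposed to pin-transferred compounds, and grown at 37 °C for at least 48 hr. Viability was read as ATP luminescence.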
* = called active by the depositor; i = inactive; ? = inconclusive; nt = not tested or not shown; [ ] = dose if it differs, or a comment. Most compounds without a hit are left out; they make up all but 17% or so of the library. The call rests on the fitted dose curve; in most records, active means well fitted curve in the direction sought with a large enough effect; inconclusive means small, poorly fitted or top-dose-only effect, or another doubt; inactive means no such curve, though single readings can be large; an effect the other way counts as inactive or inconclusive. Potency means the concentration at half of the fitted maximal effect.

SMILES	S2 tox	TDP1 cell noCPT	HepG2 viability	TGFb inhibitor	ATXN2 expr inh	TDP1 cell CPT
CCOc1cc2c(cc1OCC)-n1cccc1C(c1c(O)cccc1OC)NC2 (configuration not stated)	i	10µM*	-13%	0%	-32%	13µM*
CCOC(=O)[C@]12Cc3cc(C)ccc3[C@H]1N(Cc1ccccc1)C(=O)c1cc(OC)ccc12	32µM*	21µM*	nt	nt	?	?
c1cnc(N2CC[C@@]3(CCCNC3)C2)nc1	nt	-25%	nt	nt	nt	?
COc1ccc(Oc2cc(NC(=O)c3nn(C)cc3[N+](=O)[O-])cc([N+](=O)[O-])c2)cc1	i	-11%	18µM*	10µM*	-4%	12%
CCOc1ccc(-n2c(CC)nc3ccccc3c2=O)cc1	i	?	-20%	-31%	-13%	-28%
CCCOC(=O)Cc1ccc(OCC(=O)N(CC)CC)c(OC)c1	i	?	nt	nt	0%	-24%
COC(=O)C1=C(c2ccc(F)cc2OCc2ccccc2)C[C@@H]2CC[C@H]1N2C(=O)NC1Cc2ccccc2C1	i	26µM*	-12%	-21%	-22%	?
CC(=O)N1CCN(c2ccc(N=Cc3c(O)n(Cc4ccccc4)c(=O)[nH]c3=O)cc2)CC1	i	?	-3%	9%	-2%	?
C/C(=N\N=C(N)N)c1ccccc1	i	18µM*	-18%	-17%	-9%	?
CN1C2CCC1CC(OC(c1ccccc1)c1ccccc1N)C2 (configuration not stated)	i	?	-3%	3%	-9%	?
Cc1nn(C(C)(C)C)c(C)c1/C=N/OC(=O)Nc1ccc(Cl)c(Cl)c1	i	16µM*	-78%	18µM*	nt	15µM*
N#Cc1c(Cl)nc(Cl)c2c1CCN(Cc1ccccc1)C2	?	16µM*	-18%	-4%	?	?
CC1(CCl)CN1S(=O)(=O)c1ccccc1 (configuration not stated)	i	?	-19%	-7%	7%	18µM*
CC(=O)N1CC(=O)Nc2ccc(Cl)cc2C1c1ccccc1 (configuration not stated)	i	-10%	2%	-1%	-13%	12%
CC(C)(O)C(=O)Nc1ccc([N+](=O)[O-])c(C(F)(F)F)c1	i	15µM*	-13%	1%	-4%	?
O=C1CC[C@]2(O)[C@H]3Cc4ccc(O)c5c4[C@@]2(CCN3CC2CC2)[C@@H]1O5	i	nt	nt	nt	nt	nt
O=C(Cn1c(=O)oc2cc(S(=O)(=O)N3CCCCCC3)ccc21)NCc1ccccc1Cl	nt	7.3µM*	-43%	?	nt	9.2µM*
CN1CCN(Cc2cc(=O)n3ccsc3n2)CC1	i	2%	9%	5%	8%	-12%
Cc1c(N)c(C)c([N+](=O)[O-])c(C)c1[N+](=O)[O-]	i	?	3%	-3%	nt	?
CCCCCn1c(=O)c(C(=O)Nc2cc(C)ccn2)c(O)c2ccccc21	?	7.3µM*	-2%	13%	3%	7.3µM*
CC(C)(C)c1ccc(O)cc1	i	1%	nt	nt	-5%	4%
CC(C)c1ccc(OCC(=O)N2CCN(CCc3ccccn3)CC2)cc1	i	?	0%	5%	12%	-28%
Nc1c(C(=O)NCc2ccco2)c2nc3ccccc3nc2n1CCN1CCCCC1	i	23µM*	-51%	?	?	23µM*
C=CCC1(CCCCC)C(=O)NC(=S)NC1=O	i	-20%	19%	7%	7%	4%
CCCCn1c(=O)c(C(=O)Nc2ncccc2C)c(O)c2ccccc21	i	?	-18%	8%	-15%	?
SMILES	S2 tox	TDP1 cell noCPT	HepG2 viability	TGFb inhibitor	ATXN2 expr inh	TDP1 cell CPT
COc1ccc(Nc2c(-c3cc(Br)ccc3O)nc3ncccn23)cc1OC	?	23µM*	5%	32%	-3%	18µM*
CC(C)(C)n1nnnc1C(c1ccccc1)N1CCC2(CC1)C(=O)NCN2c1ccccc1 (configuration not stated)	?	?	7%	-10%	-13%	?
Cc1ccc2oc(=O)n(CCNC(=O)Nc3ccccc3C)c2c1	i	-12%	-43%	-20%	-16%	-13%
Oc1c(Cl)cc(Cl)cc1CN1CCN(Cc2ccccc2)CC1	i	-24%	1%	7%	-9%	-16%
CC(C)CCOP(=O)(c1ccc(N(C)C)cc1)C(O)c1ccc(Cl)cc1Cl (configuration not stated)	?	21µM*	-170%	?	0%	16µM*
CN(C)C(=O)On1c(-c2ccccc2)nc2ccc(Cl)cc21	i	29µM*	-42%	12%	2%	?
CC(C)c1nn2c(=O)cc(COC(=O)Cc3ccccc3)nc2s1	?	-5%	8%	1%	9%	-8%
Oc1ccc2c3c1O[C@H]1[C@@H](O)CC[C@]4(O)[C@H](C2)N(CC2CCC2)CC[C@@]314	i	nt	nt	nt	nt	nt
Cc1ccc(C(=O)Nc2c(C(=O)Nc3ccc(C)c(C)c3)sc3nc(C)cc(C)c23)cc1	i	18µM*	1%	-3%	132%	?
O=C(c1cc(-c2ccc(Cl)cc2)n(-c2ccc(Cl)cc2Cl)n1)N1CCOCC1	i	?	-25%	?	-33%	?
COc1ccc(-c2cc3nc(NCc4ccc(N(C)C)cc4)n(C)c(=O)c3s2)cc1OC	i	-25%	4%	?	-13%	?
Nc1c(C(=O)OCC2CCCO2)c2nc3ccccc3nc2n1Cc1cccs1 (configuration not stated)	i	18µM*	-28%	?	-7%	?
O=c1c2ccccc2nc(-c2ccccc2)n1-c1cccc(O)c1	i	?	-14%	-11%	4%	?
CCCCC1C(=O)NC(=S)N(C)C1=O (configuration not stated)	i	-9%	2%	0%	2%	4%
CO[C@H]1C=CCCC=CC(=O)O[C@H]([C@H](C)C(=O)CCCC2CC(=O)NC(=O)C2)C(C)=C[C@@H](C)[C@@H]1O	i	6.5µM*	nt	nt	-3%	16µM*
Cc1cccc(N2C(=O)NC(=O)/C(=C/c3ccc([N+](=O)[O-])o3)C2=O)c1	i	?	-30%	0%	-4%	?
